Measured values published in PubChem BioAssay AID1159580 (chemical genetic matrix, 2015).
Several values for one entry are separate records, joined by “and”; a condition that tells them apart may be missing. Equal entries are not always repeated. Hit rate of the full screen: of about 5,500 compounds, about 2,000 (36%) were called active. About 18% were inconclusive and are not listed. No stated cut-off is given here; in the data, active means normalized growth mostly below about 0.91 (no sharp cut-off); inconclusive means no clear call, values can overlap the other calls; inactive means mostly above about 0.92. Some of the results follow.

Test: chemical genetic growth profiling, strain panel (AID 1159580);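 further: tested at 20 µM; growth read once vehicle control cultures reached saturation at 30 °C; 1 = growth at the plate median or of vehicle wells; lower values mean less growth of the strain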
Conditions: growth OD

Measured: normalized growth

CC(NC(C)(C)C)C(=O)c1cccc(Cl)c1 (stereo unspecified)
inactive: S. cerevisiae deletion strains, locus YJR075W, strain HOC1, active compounds read low 1.02 | S. cerevisiae deletion strains, locus YKL009W, strain mrt4, active compounds read low 0.977 | S. cerevisiae deletion strains, locus YKL068W, active compounds read low 1.02 | S. cerevisiae deletion strains, locus YKL085W, strain MDH1 (second series), active compounds read low 1.02 | S. cerevisiae deletion strains, locus YKL085W, strain MDH1, active compounds read low 1.02 | S. cerevisiae deletion strains, locus YKL160W, strain elf1, active compounds read low 0.996 | S. cerevisiae deletion strains, locus YKL190W, strain CNB1, active compounds read low 1.01 | S. cerevisiae deletion strains, locus YKR001C, strain vps1, active compounds read low 1.02 | S. cerevisiae deletion strains, locus YKR026C, strain gcn3, active compounds read low 0.995 | S. cerevisiae deletion strains, locus YKR091W, strain srl3, active compounds read low 0.998 | S. cerevisiae deletion strains, locus YLL001W, strain dnm1, active compounds read low 0.993 | S. cerevisiae deletion strains, locus YLL026W, active compounds read low 1 | S. cerevisiae deletion strains, locus YLL041C, strain sdh2, active compounds read low 1 | S. cerevisiae deletion strains, locus YLR027C, strain aat2, active compounds read low 1 | S. cerevisiae deletion strains, locus YLR039C, strain RIC1, active compounds read low 1.03 | S. cerevisiae deletion strains, locus YLR058C, strain SHM2, active compounds read low 1.01 | S. cerevisiae deletion strains, locus YLR102C, strain apc9, active compounds read low 1.03 | S. cerevisiae deletion strains, locus YLR113W, strain HOG1, active compounds read low 0.986 | S. cerevisiae deletion strains, locus YLR221C, strain rsa3, active compounds read low 1.01 | S. cerevisiae deletion strains, locus YLR258W, strain gsy2, active compounds read low 0.996 | S. cerevisiae deletion strains, locus YLR262C, strain YPT6 (second series), active compounds read low 0.977 | S. cerevisiae deletion strains, locus YLR262C, strain YPT6, active compounds read low 1.05 | S. cerevisiae deletion strains, locus YLR268W, strain sec22, active compounds read low 1.03 | S. cerevisiae deletion strains, locus YLR320W, strain mms22, active compounds read low 0.985 | S. cerevisiae deletion strains, locus YLR330W, strain CHS5, active compounds read low 1.01 | S. cerevisiae deletion strains, locus YLR342W, strain FKS1 (second series), active compounds read low 0.98 | S. cerevisiae deletion strains, locus YLR342W, strain FKS1, active compounds read low 0.997 | S. cerevisiae deletion strains, locus YLR357W, strain rsc2, active compounds read low 0.983 | S. cerevisiae deletion strains, locus YLR370C, strain arc18, active compounds read low 1 | S. cerevisiae deletion strains, locus YLR371W, strain rom2, active compounds read low 1.04 | S. cerevisiae deletion strains, locus YLR384C, strain iki3, active compounds read low 0.993 | S. cerevisiae deletion strains, locus YLR418C, strain cdc73, active compounds read low 1.03 | S. cerevisiae deletion strains, locus YML016C, strain PPZ1, active compounds read low 1.01 | S. cerevisiae deletion strains, locus YML032C, strain rad52, active compounds read low 1.03 | S. cerevisiae deletion strains, locus YML120C, strain ndi1, active compounds read low 1.01 | S. cerevisiae deletion strains, locus YML124C, strain tub3, active compounds read low 1.04 | S. cerevisiae deletion strains, locus YMR058W, strain fet3, active compounds read low 0.997 | S. cerevisiae deletion strains, locus YMR078C, strain ctf18, active compounds read low 1.04 | S. cerevisiae deletion strains, locus YMR125W, strain sto1, active compounds read low 0.999 | S. cerevisiae deletion strains, locus YMR129W, active compounds read low 1 | S. cerevisiae deletion strains, locus YMR205C, strain PFK2, active compounds read low 0.982 | S. cerevisiae deletion strains, locus YMR223W, strain ubp8, active compounds read low 1.01 | S. cerevisiae deletion strains, locus YMR231W, strain pep5, active compounds read low 0.997 | S. cerevisiae deletion strains, locus YMR263W, strain SAP30, active compounds read low 1.01 | S. cerevisiae deletion strains, locus YMR307W, strain GAS1, active compounds read low 1 | S. cerevisiae deletion strains, locus YNL067W, strain RPL9B, active compounds read low 1.01 | S. cerevisiae deletion strains, locus YNL071W, strain lat1, active compounds read low 1.01 | S. cerevisiae deletion strains, locus YNL128W, strain TEP1, active compounds read low 1.02 and 0.978 | S. cerevisiae deletion strains, locus YNL153C, strain GIM3, active compounds read low 1.01 | S. cerevisiae deletion strains, locus YNL175C, strain NOP13, active compounds read low 0.99 | S. cerevisiae deletion strains, locus YNL183C, strain NPR1, active compounds read low 0.965 | S. cerevisiae deletion strains, locus YNL197C, strain WHI3, active compounds read low 1.02 | S. cerevisiae deletion strains, locus YNL209W, strain ssb2, active compounds read low 1.01 | S. cerevisiae deletion strains, locus YNL224C, strain SQS1, active compounds read low 0.999 | S. cerevisiae deletion strains, locus YNL233W, strain BNI4, active compounds read low 0.999 | S. cerevisiae deletion strains, locus YNL248C, strain rpa49, active compounds read low 0.992 | S. cerevisiae deletion strains, locus YNL250W, strain rad50, active compounds read low 1.04 | S. cerevisiae deletion strains, locus YNL271C, strain bni1, active compounds read low 1.03 | S. cerevisiae deletion strains, locus YNL298W, strain CLA4, active compounds read low 1 | S. cerevisiae deletion strains, locus YNL307C, strain MCK1, active compounds read low 1.03 | S. cerevisiae deletion strains, locus YNL322C, strain KRE1 (second series), active compounds read low 0.995 | S. cerevisiae deletion strains, locus YNL322C, strain KRE1, active compounds read low 1.01 | S. cerevisiae deletion strains, locus YNR049C, strain mso1, active compounds read low 1.01 | S. cerevisiae deletion strains, locus YNR052C, strain pop2, active compounds read low 1.01 | S. cerevisiae deletion strains, locus YOL006C, strain TOP1, active compounds read low 1.05 | S. cerevisiae deletion strains, locus YOL012C, strain htz1 1.05 | S. cerevisiae deletion strains, locus YOL147C, strain pex11, active compounds read low 1.04 | S. cerevisiae deletion strains, locus YOR001W, strain rrp6, active compounds read low 1 | S. cerevisiae deletion strains, locus YOR061W, strain CKA2, active compounds read low 1.02 | S. cerevisiae deletion strains, locus YOR069W, strain VPS5, active compounds read low 1.01 | S. cerevisiae deletion strains, locus YOR070C, strain gyp1, active compounds read low 1 | S. cerevisiae deletion strains, locus YOR080W, strain dia2, active compounds read low 0.996 | S. cerevisiae deletion strains, locus YOR083W, strain WHI5 (second series), active compounds read low 1.01 | S. cerevisiae deletion strains, locus YOR083W, strain WHI5, active compounds read low 0.996 | S. cerevisiae deletion strains, locus YOR106W, strain vam3, active compounds read low 0.989 | S. cerevisiae deletion strains, locus YOR136W, strain idh2, active compounds read low 1.03 | S. cerevisiae deletion strains, locus YOR144C, strain elg1, active compounds read low 1.03 | S. cerevisiae deletion strains, locus YOR184W, strain ser1, active compounds read low 1.06 | S. cerevisiae deletion strains, locus YOR231W, strain MKK1, active compounds read low 1 | S. cerevisiae deletion strains, locus YOR265W, strain rbl2, active compounds read low 0.994 | S. cerevisiae deletion strains, locus YOR270C, strain vph1, active compounds read low 0.995 | S. cerevisiae deletion strains, locus YOR290C, strain snf2, active compounds read low 1.02 | S. cerevisiae deletion strains, locus YOR316C, strain cot1, active compounds read low 1.03 | S. cerevisiae deletion strains, locus YPL051W, strain arl3, active compounds read low 1 | S. cerevisiae deletion strains, locus YPL055C, strain LGE1, active compounds read low 1.02 and 0.98 | S. cerevisiae deletion strains, locus YPL078C, strain atp4, active compounds read low 0.998 | S. cerevisiae deletion strains, locus YPL106C, strain sse1, active compounds read low 0.976 | S. cerevisiae deletion strains, locus YPL240C, strain hsp82, active compounds read low 1 | S. cerevisiae deletion strains, locus YPL241C, strain CIN2, active compounds read low 1.01 and 0.988 | S. cerevisiae deletion strains, locus YPL256C, strain CLN2, active compounds read low 1.03 | S. cerevisiae deletion strains, locus YPR119W, strain clb2, active compounds read low 1.04 | S. cerevisiae deletion strains, locus YPR141C, strain kar3, active compounds read low 1.02 | S. cerevisiae deletion strains, locus YPR163C, strain tif3, active compounds read low 1.04 | S. cerevisiae deletion strains, locus YPR167C, strain met16, active compounds read low 1.03 | S. cerevisiae deletion strains, strain wtn01, active compounds read low 1.03 | S. cerevisiae strains, strain wild type, active compounds read low 1
